VP16 counter = Gal4-VP16 reporter inhibition counter-screen; Potency, µM (series often up to 53.6 µM), for the others: at the top dose activity, negative = inhibition, usual class: inhibitors; 310,000 compounds, 3.5% hits; Drosophila S2 Gal4-VP16 UAS-luciferase, luminescence, 20 h;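 note: Gal4-VP16 expression switched on by copper sulfate through the metallothionein promoter; potency is the fitted concentration of half-maximal effect; nearly all actives have a fitted effect of over 50% in size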
GALK inhibitor = galactokinase (human) inhibition. Purified GALK, Kinase-Glo residual ATP luminescence. P51570. Potency, µM (series often up to 57.5 µM), without a hit: at the highest dose activity change, negative = inhibition, actives largely listed as inhibitors. AID 1868. 270,000 compounds, 0.007% hits; note: potency is the fitted concentration of half-maximal effect
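Galactose (100 uM) and ATP (35 uM) were turned over by 5 nM GALK for 1 h at RT. Kinase-Glo Plus then converted the remaining ATP into a luminescent signal.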
TrxR1 inh = rat TrxR1 inhibition; O89049; recombinant rTrxR1, NADPH fluorescence consumption, selenite substrate; 390,000 compounds, 1% hits; Potency, µM (series often up to 114 µM), inactives show top-dose activity change, negative = inhibition, hits mostly inhibitors; note: potency is the fitted concentration of half-maximal effect; nearly all actives have a fitted effect of over 65% in size
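Rat TrxR1 (90 nM in the dispensed reagent) was pre-reduced with 400 uM NADPH for 5 min at room temperature, then incubated with compound for 15 min. After 400 uM selenite was added, NADPH fluorescence (Ex 340/Em 450 nm) was followed for 8 min.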
TrxR1 substrate = rat thioredoxin reductase 1 substrate activity; O89049; purified TrxR1 substrate turnover, NADPH consumption readout; Potency, µM (top dose mostly 114 µM), for inactives: at the top dose activity change, negative = substrate turnover; 390,000 compounds, 0.01% hits; AID 588456; note: potency is the fitted concentration of half-maximal effect; nearly all actives have a fitted effect of over 50% in size
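Rat TrxR1, dispensed at 90 nM, was prereduced with 400 uM NADPH (final) for 5 min at ~22 deg C, then incubated with compound 15 min before 400 uM selenite. A first-read NADPH fluorescence drop versus no-compound background flagged substrates.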
RORg inh = ROR gamma (mouse) transcription inhibition. Drosophila S2 Gal4-RORgamma UAS-luciferase reporter, 20 h. Potency, µM (highest dose often 53.6 µM), without a hit: at the highest dose activity change, negative = inhibition, most hits filed as inhibitors. 310,000 compounds, 5.4% hits. AID 2551; note: potency is the fitted concentration of half-maximal effect; nearly all actives have a fitted effect of over 60% in size
Target sequence (P51450 whole entry, looked up, the tested form may be a part): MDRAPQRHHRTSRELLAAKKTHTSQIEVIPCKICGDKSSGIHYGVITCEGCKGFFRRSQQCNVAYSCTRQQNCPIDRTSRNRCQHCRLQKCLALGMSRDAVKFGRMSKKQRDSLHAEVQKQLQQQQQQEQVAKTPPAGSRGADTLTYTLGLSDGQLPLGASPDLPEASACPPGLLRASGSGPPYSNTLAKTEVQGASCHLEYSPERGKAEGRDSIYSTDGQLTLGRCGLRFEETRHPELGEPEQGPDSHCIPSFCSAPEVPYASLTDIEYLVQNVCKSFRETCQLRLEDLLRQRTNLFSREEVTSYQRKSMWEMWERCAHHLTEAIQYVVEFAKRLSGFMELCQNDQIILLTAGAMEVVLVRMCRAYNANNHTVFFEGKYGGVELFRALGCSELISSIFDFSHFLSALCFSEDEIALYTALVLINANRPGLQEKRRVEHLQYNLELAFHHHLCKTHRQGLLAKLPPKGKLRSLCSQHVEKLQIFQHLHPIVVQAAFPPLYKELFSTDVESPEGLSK
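Drosophila S2 cells stably expressing Gal4-DBD/mouse RORγ fusion under metallothionein promoter plus UAS-luciferase; compound 1 h, then 700 uM CuSO4 induction for 20 h at ambient temperature; inhibition read as reduced luminescence.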
FBPA coupling cs = coupling enzyme interference in Giardia aldolase counter-screen; coupling enzyme system counterscreen, AmpLite Red fluorescence; activity change, negative = inhibition, % at 58.2 µM, hits read low; 290,000 compounds, 0.67% hits; AID 2472; in the data active = activity change below about -30%
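Activity here indicates interference with the coupling reaction, not aldolase inhibition. Compounds at 57.5 uM final met coupling enzymes for 10 min at RT; substrate and AmpLite Red detection followed, with a 525/598 nm fluorescence read after 20 min.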
* hit, by the source's call; [ ] = dose if it differs, or a comment. Compounds with a hit are over-represented: about 5.9% of the library has one in this group of screens. Unless noted, calls come from the whole dose curve; as a rule, active = well fitted curve in the direction sought with a large enough effect; inconclusive = small, poorly fitted or top-dose-only effect, or another doubt; inactive = no such curve, though single readings can be large; an effect the other way counts as inactive or inconclusive. % is set by controls: 0 for no effect and ±100 for the full control effect.

For CC(N=Cc1cccc(O)c1O)c1ccccc1 (configuration not stated) the results were VP16 counter -9%, GALK inhibitor -1%, TrxR1 inh 40µM*, TrxR1 substrate -12%, RORg inh -34% and FBPA coupling cs -39*.
`COc1cc(/C=N/NC(=O)c2cccnc2)ccc1OC(=O)c1ccc([N+](=O)[O-])cc1` gave VP16 counter 1%[10 µM], GALK inhibitor -2%, TrxR1 inh -5%, TrxR1 substrate -9%, RORg inh 3% and FBPA coupling cs 4.
For O=C(O)c1cc(-c2ccc3ccccc3n2)nc2ccccc12 the results were VP16 counter 11µM*, TrxR1 inh 9%, TrxR1 substrate -2%, RORg inh 5µM* and FBPA coupling cs -2.
`COc1cc(/C=N/n2c(COc3ccccc3)n[nH]c2=S)cc(OC)c1OC(C)=O` gave VP16 counter -12%, GALK inhibitor 0%, TrxR1 inh -14%, TrxR1 substrate -2%, RORg inh -13% and FBPA coupling cs 1.
Screening COc1ccc(-n2ncc3c(NCCC4=CCCCC4)ncnc32)cc1 returned TrxR1 inh 8%[57.1 µM] and TrxR1 substrate -1%[57.1 µM].
`Cc1ccc2c(NC(=S)NC(=O)c3ccccc3)cccc2n1` gave VP16 counter inconclusive, GALK inhibitor 5%, TrxR1 inh 79µM*, TrxR1 substrate -22% and RORg inh 16µM*.
`Cc1[nH]n(-c2ccccc2)c(=O)c1/C=N/N1C(=O)c2cccc3cccc(c23)C1=O` gave VP16 counter inconclusive, GALK inhibitor -1%, TrxR1 inh 12%[57.1 µM], TrxR1 substrate 0%[57.1 µM], RORg inh 7.1µM* and FBPA coupling cs 3.
`CCN(CC(=O)Nc1cccc(S(=O)(=O)N2CCCC2)c1)CC(=O)Nc1ccccc1OC` gave VP16 counter -3%, GALK inhibitor 3%, TrxR1 inh 21%[57.1 µM], TrxR1 substrate 4%[57.1 µM], RORg inh 11µM* and FBPA coupling cs 0.
`CCOc1ccc(NC(=S)NCCN2CCN(Cc3ccccc3)CC2)cc1` gave VP16 counter inconclusive, GALK inhibitor 11%, TrxR1 inh inconclusive, TrxR1 substrate inconclusive, RORg inh 11µM* and FBPA coupling cs 3.
CN[C@H]1[C@@H](O[C@@H]2[C@H](O[C@@H]3[C@@H](O)[C@@H](O)[C@@H](N=C(N)N)[C@@H](O)[C@@H]3N=C(N)N)O[C@H](C)[C@@]2(O)C=O)O[C@@H](CO)[C@@H](O)[C@H]1O was read as VP16 counter 4%[17 µM], RORg inh -14%[16.9 µM] and FBPA coupling cs 0.
Screening CCN(CC)c1ccc(-c2sc(Nc3ccccc3)n[n+]2-c2ccc(F)cc2)cc1 returned VP16 counter 17%, TrxR1 inh 7%, TrxR1 substrate -7%, RORg inh 10µM* and FBPA coupling cs 1.
Screening O=C(N/N=C/c1cn(-c2cccs2)nc1-c1ccccc1)c1ccc(O)cc1 returned VP16 counter 18µM*, GALK inhibitor 1%, TrxR1 inh -9%, TrxR1 substrate -9%, RORg inh inconclusive and FBPA coupling cs -1.
O=C(NC(=S)N1CCCCCC1)c1ccc(Cl)cc1Cl was read as VP16 counter 1µM*, GALK inhibitor 1%, TrxR1 inh -4%[57.1 µM], TrxR1 substrate -7%[57.1 µM], RORg inh 0.35µM* and FBPA coupling cs 1.
Screening Cc1sc2ncnc(N3CCC(C(=O)NNC(=O)COc4ccc(Cl)cc4)CC3)c2c1C returned TrxR1 inh 30% and TrxR1 substrate -4%.
Screening Cc1ccc(NC(=O)/C(Cl)=C/c2ccccc2)cc1C returned VP16 counter inconclusive, GALK inhibitor 1%, TrxR1 inh 5%, TrxR1 substrate 3%[0.457 µM], RORg inh 10µM* and FBPA coupling cs -6.

High-throughput results deposited in PubChem by National Center for Advancing Translational Sciences (NCATS).
